Results reported in PubChem BioAssay AID434959 (Broad Institute, 2010).
The campaign covered roughly 30,000 compounds. About 110 (0.37%) were called active.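 The calls were made as follows: active = delta delta Cp rounded down to an integer at or above 3, about 3 SD of DMSO wells; inactive = the rest.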 The list comes from a sample in which actives are over-represented; it also holds similar structures and randomly drawn compounds.

Test: inhibitors of YB-1 gene expression, primary screen, cell-based, fluorescence (AID 434959);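 also: higher means less YB-1 transcript or more CDIP transcript relative to DMSO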
Settings: U2OS, qRT-PCR YB-1 vs CDIP delta delta Cp, 16 h; hits give high values; zero = DMSO, each unit about twofold

Delta Cp (YB-1 minus CDIP), inactive:
C[C@H]1CN([C@@H](C)CO)C(=O)c2cccc(NS(=O)(=O)c3ccc(Cl)cc3)c2O[C@H]1CN(C)Cc1ccc2c(c1)OCO2 0.321
C[C@H](CO)N1C[C@H](C)[C@@H](CN(C)Cc2ccc3c(c2)OCO3)OCc2cnnn2CCCC1=O -0.135
COc1ccc(CN(C)C[C@@H]2Oc3ccc(NS(=O)(=O)c4cn(C)cn4)cc3C(=O)N([C@@H](C)CO)C[C@@H]2C)cc1 -0.246
C[C@@H]1CN([C@@H](C)CO)C(=O)CCCn2nncc2CO[C@@H]1CN(C)Cc1ccccc1 0.131
Cc1cc(C(=O)Nc2cccc3c2O[C@@H](CN(C)Cc2ccc(C(=O)O)cc2)[C@H](C)CN([C@@H](C)CO)C3=O)n(C)n1 -0.416
C[C@H]1CN([C@@H](C)CO)C(=O)c2cc(NC(=O)NC3CCCCC3)ccc2O[C@@H]1CN(C)S(=O)(=O)c1cccs1 0.092
C[C@H](CO)N1C[C@H](C)[C@@H](CN(C)Cc2ccc(Oc3ccccc3)cc2)OCc2cn(nn2)CCCC1=O -0.14
Cc1ccc(S(=O)(=O)N(C)C[C@@H]2Oc3ccc(NC(=O)NC4CCCCC4)cc3C(=O)N([C@@H](C)CO)C[C@H]2C)cc1 0.362
COc1ccc2c(c1)C(=O)CC(c1ccccc1)O2 (configuration not stated) -0.382
C[C@@H]1CN([C@H](C)CO)C(=O)c2cc(NS(=O)(=O)c3ccccc3)ccc2O[C@H]1CN(C)S(=O)(=O)c1cccs1 0.37
C[C@H]1CN([C@@H](C)CO)C(=O)Cc2cc(NC(=O)CCCN(C)C)ccc2O[C@@H]1CN(C)Cc1ccc(-c2ccccc2)cc1 -1.08
C[C@@H]1CCCCO[C@H](CN(C)Cc2ccccc2)[C@@H](C)CN([C@H](C)CO)C(=O)c2cc(NS(C)(=O)=O)ccc2O1 -0.038
COc1cccc(NC(=O)N(C)C[C@@H]2OCc3cn(nn3)CCCC(=O)N([C@@H](C)CO)C[C@H]2C)c1 0.0991
C[C@H](CO)N1C[C@H](C)[C@H](CN(C)S(=O)(=O)c2cccs2)Oc2ccc(NS(=O)(=O)c3ccccc3)cc2C1=O -0.379
COc1cccc(-c2cnc3c(c2)C(=O)N([C@H](C)CO)C[C@H](C)[C@H](CN(C)S(=O)(=O)c2cccc(F)c2)O3)c1 -0.156
Cc1noc(C)c1S(=O)(=O)N(C)C[C@H]1OCc2cn(nn2)CCCC(=O)N([C@H](C)CO)C[C@H]1C 0.0461
C[C@H]1CN([C@@H](C)CO)C(=O)Cc2cc(NC(=O)C3CC3)ccc2O[C@H]1CN(C)S(=O)(=O)c1ccc(Cl)cc1 0.415
Cc1ccc(CN(C)C[C@@H]2OCc3cnnn3CCCC(=O)N([C@@H](C)CO)C[C@H]2C)cc1 -0.0292
COc1ccc(S(=O)(=O)Nc2ccc3c(c2)C(=O)N([C@H](C)CO)C[C@@H](C)[C@@H](CN(C)CC2CCCCC2)O3)cc1 0.268
COc1ccc2nc3c(nc2c1)C(=O)c1ccccc1C3=O 0.188
C[C@@H]1CN([C@@H](C)CO)C(=O)c2cc(NC(=O)Cc3ccccc3)ccc2O[C@@H]1CN(C)S(=O)(=O)c1ccccc1 0.109
C[C@@H]1CN([C@@H](C)CO)C(=O)CCCn2nncc2CO[C@H]1CN(C)Cc1ccc(C(F)(F)F)cc1 -0.415
Cc1ccc(/C=N/NC(=O)CCCCCCC(=O)O)o1 -0.127
CC1OC(OC2C(OC3C(O[C@H]4CC[C@@]5(C)C(CC[C@]6(C)C5CC=C5[C@@H]7CC(C)(C)C[C@@H](O)[C@]7(C)CC[C@]56C)C4(C)C)OC(C(=O)O)C(O)C3O)OC(CO)C(O)C2O)C(O)C(O)C1O (some centres not stated) 0.299
Cc1ccc(-c2c[n+](=O)c3c(n2[O-])CCC3)cc1 -0.134
C[C@@H]1CN([C@@H](C)CO)C(=O)Cc2cc(NC(=O)Nc3cccc4ccccc34)ccc2O[C@@H]1CN(C)CC1CCCCC1 0.088
C[C@@H]1CN([C@@H](C)CO)C(=O)c2cccc(NC(=O)Nc3cccc4ccccc34)c2O[C@@H]1CN(C)CC1CC1 0.192
C[C@H]1CN([C@@H](C)CO)C(=O)c2cc(NC(=O)CCC(F)(F)F)ccc2O[C@H]1CN(C)Cc1ccc(C(=O)O)cc1 -0.0494
C[C@H]1CN([C@@H](C)CO)C(=O)Cc2cc(NC(=O)Cc3ccccc3)ccc2O[C@H]1CN(C)S(=O)(=O)c1ccc(Cl)cc1 -0.43
COc1ccc(CN(C)C[C@@H]2Oc3c(NC(=O)C4CC4)cccc3C(=O)N([C@@H](C)CO)C[C@H]2C)cc1 -0.213
CC1(C)CC[C@]2(C(=O)O[C@@H]3O[C@H](CO)[C@@H](O)[C@H](O)[C@H]3O)CC[C@]3(C)C(=CCC4[C@@]5(C)CC[C@H](O[C@@H]6O[C@H](C(=O)O)[C@@H](O[C@@H]7OC[C@H](O)[C@H](O)[C@H]7O)[C@H](O)[C@H]6O)C(C)(C)C5CC[C@]43C)C2C1 (some centres not stated) 0.0826

Delta Cp (YB-1 minus CDIP), active:
Cc1ccc(-n2c(C)nc3sc4c(c3c2=O)CCC4)cc1 5.31
